# Assay results published in publication PMC5540273 (PLoS ONE, 2017).
# Tests used:
# Conditions in all cases: concentration: 1 μM, replicates: in singlicate; n = 1
# [1] = tested on: HPK1
# [2] = tested on: HUNK
# [3] = tested on: ICK
# [4] = tested on: IGF1R
# [5] = tested on: T1, IKK-alpha
# T1 construct: gene CHUK
# [6] = tested on: T2, IKK-beta
# T2 construct: gene IKBKB
# [7] = tested on: T3, IKK-epsilon
# T3 construct: gene IKBKE
# [8] = tested on: INSRR
# [9] = tested on: INSR
# [10] = tested on: IRAK1
# [11] = tested on: IRAK3
# [12] = tested on: IRAK4
# [13] = tested on: ITK
# [14] = tested on: JAK1(JH1domain-catalytic)
# [15] = tested on: JAK1(JH2domain-pseudokinase)
# [16] = tested on: JAK2(JH1domain-catalytic)
# [17] = tested on: JAK3(JH1domain-catalytic)
# [18] = tested on: T4, JNK1
# T4 construct: gene MAPK8
# [19] = tested on: T5, JNK2
# T5 construct: gene MAPK9
# [20] = tested on: T6, JNK3
# T6 construct: gene MAPK10
# 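Note: KINOMEscan kinase panel screen.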
Compound,%Inh [1] [%],%Inh [2] [%],%Inh [3] [%],%Inh [4] [%],%Inh [5] [%],%Inh [6] [%],%Inh [7] [%],%Inh [8] [%],%Inh [9] [%],%Inh [10] [%],%Inh [11] [%],%Inh [12] [%],%Inh [13] [%],%Inh [14] [%],%Inh [15] [%],%Inh [16] [%],%Inh [17] [%],%Inh [18] [%],%Inh [19] [%],%Inh [20] [%]
COc1ccc(Nc2nccc(N3CCC(NC(=O)Nc4cccc(C(C)=O)c4)C3)n2)cc1 (stereo not drawn) [GSK1379731],40,3,0,0,9,1,0,0,0,6,0,4,14,0,0,17,0,14,15,4
COc1ccc(CNC(=O)NC2CCN(c3ccnc(Nc4ccc(OC)cc4)n3)C2)cc1 (stereo not drawn) [GSK1379727],38,0,0,0,20,10,12,0,0,28,13,4,7,16,0,20,0,32,19,9
Cc1cccc(-c2nc(Nc3ccc4ncsc4c3)c3ccccc3n2)n1 [GW867588],0,45,17,0,15,0,4,0,0,40,0,0,30,0,62,0,0,2,8,0
O=C(NCCNc1ccnc(Nc2ccc(F)cc2)n1)c1cc2ccccc2s1 [GSK1379874],33,12,0,0,0,0,22,0,0,16,0,10,6,12,0,0,0,13,0,0
CC(C)(C)n1cnc2c(N)ncnc21 [SKF-97359],33,19,31,0,0,0,0,0,0,0,0,0,4,0,0,0,18,20,0,2
O=C(c1ccc(-c2cc(-c3c[nH]nc3-c3ccccn3)ccn2)cc1)N1CCOCC1 [GW812171],0,33,0,0,46,0,0,0,21,14,0,0,5,0,48,37,0,30,19,2
CCc1ccnc(/C=C/c2n[nH]c3cc(Sc4ccccc4C(=O)NC)ccc23)c1,30,0,0,0,8,4,14,0,0,8,32,5,1,0,0,0,0,0,3,0
CN(C(=O)c1ccc(-c2cc(-c3c[nH]nc3-c3ccccn3)ccn2)cc1)C1CCOCC1 [GW810083],30,0,78,0,0,0,0,0,0,0,0,0,5,0,0,0,0,42,45,38
COc1ccc(S(=O)(=O)NC2CCN(c3cc(C)nc(Nc4cccc(C#N)c4)n3)CC2)cc1.O=C(O)C(F)(F)F [GSK1653539],38,2,0,0,0,0,49,0,0,0,0,0,10,34,0,0,0,0,28,12
COc1ccc(Nc2ncc(C#N)c(Nc3ccccc3C(N)=O)n2)cc1N1CCN(C)CC1.Cl [GSK1558669],96.4,0,97.6,99.6,97.8,88,93.8,100,99.9,99.8,100,99.4,99.8,0,99.9,99.1,98.8,99.5,100,99.9
c1ccc(-c2n[nH]cc2-c2ccnc3ccccc23)nc1 [GW271431],27,4,0,12,0,0,22,1,6,6,0,6,14,10,0,3,0,17,33,12
Cc1nnc(-c2ccc3occ(-c4ccc(C(C)O)cc4)c3c2)o1 (stereo not drawn),0,0,0,9,0,2,3,6,11,31,1,32,14,0,5,6,9,2,0,0
